# Assay outcomes: PubChem, National Center for Advancing Translational Sciences (NCATS)
# nsP2pro inh: inhibitors of chikungunya virus nsP2 protease; Q8JUX6; FRET peptide cleavage, nsP2pro, fluorescence 1 h; Potency, µM (series often up to 24.9 µM), inactives show at the highest dose activity change, negative = inhibition, hits mostly inhibitors; hit rate 1.1% among 31,000; further: nearly all actives have a fitted effect of over 60% in size
#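 Enzyme 150 nM, substrate 2.5 uM (both final); Tris-HCl 10 mM pH 8.0 + 0.01% Tween 20; cpd up to 25 uM, 7 pts; 15 min preinc., 1 h RT; fluorescence ex 525/em 598.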
# CHIKV nsP2 cell: secondary cell-based test for CHIKV nsP2 protease inhibitors; shares compounds with nsP2pro inh; cell-based CHIKV nsP2 protease reporter assay; Potency, µM (doses to about 51.1 µM), inactives show at the highest dose activity change, negative = inhibition, hits mostly inhibitors; hit rate 10% among 450; AID 1964100; further: nearly all actives have a fitted effect of over 70% in size
# CHIKV NSP2 FL: inhibits full-length CHIKV NSP2 enzyme; Potency, µM (top dose mostly 50.7 µM), inactives show top-dose activity change, negative = inhibition, hits mostly inhibitors; AID 1964101; shares compounds with nsP2pro inh; Full-length CHIKV NSP2 protease enzymatic counterscreen; hit rate 39% among 410; further: nearly all actives have a fitted effect of over 65% in size
# Furin counterscr: selectivity counter-screen for CHIKV nsP2 protease inhibitors: human furin. shares compounds with nsP2pro inh. Recombinant human furin enzymatic counterscreen, fluorogenic substrate. Potency, µM (series often up to 50.6 µM), for inactives: top-dose activity change, negative = inhibition, usual class: inhibitors. hit rate 6% among 410
# Target sequence (P09958 whole entry, looked up): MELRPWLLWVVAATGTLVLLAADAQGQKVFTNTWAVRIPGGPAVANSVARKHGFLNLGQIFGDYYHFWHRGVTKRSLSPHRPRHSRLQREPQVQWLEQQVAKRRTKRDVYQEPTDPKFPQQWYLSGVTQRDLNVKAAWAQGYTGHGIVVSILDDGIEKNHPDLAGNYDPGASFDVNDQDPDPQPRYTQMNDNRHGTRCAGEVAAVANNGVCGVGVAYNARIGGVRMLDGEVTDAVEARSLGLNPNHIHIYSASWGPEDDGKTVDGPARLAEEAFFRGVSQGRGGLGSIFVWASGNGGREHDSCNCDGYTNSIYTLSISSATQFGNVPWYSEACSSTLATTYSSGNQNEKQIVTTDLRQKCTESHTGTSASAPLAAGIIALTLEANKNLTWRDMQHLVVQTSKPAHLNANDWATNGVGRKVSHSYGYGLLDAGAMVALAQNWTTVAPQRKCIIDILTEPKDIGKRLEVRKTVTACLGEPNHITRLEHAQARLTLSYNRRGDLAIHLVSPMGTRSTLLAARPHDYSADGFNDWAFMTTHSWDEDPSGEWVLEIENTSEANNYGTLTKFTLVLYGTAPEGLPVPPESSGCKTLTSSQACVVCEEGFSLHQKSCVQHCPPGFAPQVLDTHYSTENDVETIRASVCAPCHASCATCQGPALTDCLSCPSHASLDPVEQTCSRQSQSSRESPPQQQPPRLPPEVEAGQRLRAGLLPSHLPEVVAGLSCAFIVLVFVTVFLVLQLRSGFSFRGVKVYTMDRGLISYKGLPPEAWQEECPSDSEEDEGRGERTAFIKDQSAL
# nsP2 NS23 pep: blocks CHIKV nsP2 protease cleavage of endogenous NS2/3 peptide; Purified CHIKV nsP2 protease, endogenous NS2/3 peptide cleavage; hit rate 34% among 410; AID 1964103; Potency, µM (highest dose often 51 µM), for inactives: top-dose activity change, negative = inhibition, most hits filed as inhibitors; shares compounds with nsP2pro inh; further: nearly all actives have a fitted effect of over 55% in size
# Papain cs: papain protease inhibition, counterscreen for nsP2pro inhibitors; shares compounds with nsP2pro inh; purified papain protease activity, enzymatic inhibition; Potency, µM (top dose mostly 51 µM), for inactives: top-dose activity change, negative = inhibition, usual class: inhibitors; hit rate 5% among 410; AID 1964104
# nsP2pro conf qHTS: CHIKV nsP2 protease inhibition, confirmatory qHTS; shares compounds with nsP2pro inh; CHIKV nsP2 protease enzymatic activity, qHTS; Potency, µM (doses to about 25.5 µM), for the others: at the top dose activity change, negative = inhibition, most hits filed as inhibitors; hit rate 43% among 410; further: nearly all actives have a fitted effect of over 75% in size
# HCV NS3 4A cs: HCV NS3/4A protease inhibition, counterscreen; shares compounds with nsP2pro inh; HCV NS3/4A protease biochemical counterscreen; Potency, µM (top dose mostly 50.9 µM), hits mostly inhibitors; hit rate 20% among 410; further: nearly all actives have a fitted effect of over 55% in size
# Starred values were filed as active, the others as inactive; i = inactive; ? = inconclusive; . = no result given; ! = repeats disagree; [ ] = another dose, or the depositor's remark. The sample as a whole holds a higher share of hits than the screen did. The call rests on the fitted dose curve. On the % scale 0 is the no-effect control and ±100 the full control effect; potency means the concentration at half of the fitted maximal effect.
SMILES,nsP2pro inh,CHIKV nsP2 cell,others
COc1ccc(-n2cnc3cc(C(=O)N4CCCCC4)ccc32)cc1,-52%,.,
CC/C=C\C/C=C\C/C=C\C/C=C\C/C=C\CCCC(=O)O,?,13%[100 µM],CHIKV NSP2 FL=6.7µM*;Furin counterscr=-11%[100 µM];nsP2 NS23 pep=?;Papain cs=33µM*;nsP2pro conf qHTS=8.2µM*;HCV NS3 4A cs=i
CCC1C(O)C2C3CCC(C(C)CCC(=O)O)C3(C)CCC2C2(C)CCC(O)CC12 (configuration not stated),-20%,.,
CCS(=O)(=O)N[C@@H]1CN(Cc2ccccc2)C[C@H]1CN(C)C,-10%,.,
COc1ccc(C2CC(=O)c3c([nH]c(C(=O)OCc4ccccc4)c3C)C2)cc1OC (configuration not stated),-17%,.,
COc1ccccc1NC(=O)C1=C(C)Nc2ncnn2C1c1ccc[nH]1 (configuration not stated),8.9µM*,5%,
N#Cc1ccc(N2C[C@@H]3OCC(=O)N(CC4CCCCC4)[C@@H]3C2)nc1,-3%[39.2 µM],.,
CN1CCCCCC(O)c2cc(C(=O)N3CCN(c4ccc(F)cc4)CC3)ccc21 (configuration not stated),-16%,.,
CC12CC(O)C3CC1(O[C@@H]1O[C@H](CO)[C@@H](O)[C@H](O)[C@H]1O)C3(COC(=O)c1ccccc1)C(=O)O2 (some centres not stated),-15%,.,
COC(=O)C[C@H]1C(C)(C)[C@H](OC(=O)c2ccccc2)C2CC3=C4CC(=O)O[C@@H](c5ccoc5)[C@]4(C)CCC3[C@@]1(C)C2=O (some centres not stated),-18%[10 µM],.,
COCC1CN(C2CCC2)CC12CCN(C(=O)c1ccnn1C)CC2 (configuration not stated),-14%,.,
C[C@@H]1[C@H](c2ccccc2)C[C@H](NC(=O)c2cnc3c(c2)C[C@@]2(C3)C(=O)Nc3ncccc32)C(=O)N1CC(F)(F)F,-8%,.,
O=C1CCCC2=C1C(c1[nH]ncc1Cl)NC(=NCc1ccco1)N2 (configuration not stated),-2%,.,
CCN(c1ccccc1)S(=O)(=O)c1ccc(NC(=O)c2nc(S(C)(=O)=O)ncc2Cl)cc1,?,2.6µM*,CHIKV NSP2 FL=4.1µM*;Furin counterscr=-6%;nsP2 NS23 pep=5.8µM*;Papain cs=-15%;nsP2pro conf qHTS=4.5µM*;HCV NS3 4A cs=i
C=C(CCO[C@@H]1O[C@H](CO)[C@@H](O)[C@H](O)[C@H]1O)C(=O)O,?,-5%,CHIKV NSP2 FL=-4%;Furin counterscr=6%;nsP2 NS23 pep=0%;Papain cs=-2%;nsP2pro conf qHTS=1%;HCV NS3 4A cs=i
Cc1nn(-c2ccccc2)c2c1C(C1CC1)N(C1CCN(Cc3cccc(OC(F)(F)F)c3)CC1)C2=O (configuration not stated),2%,.,
CC(C)c1cccc(C(C)C)c1O,-5%,.,
O=C(O)[C@@H]1C(=CCO)O[C@@H]2CC(=O)N12,13%[10 µM],.,
O=C1Nc2ccccc2/C1=C\c1ccc(C(=O)O)cc1,i,.,
O=C1Nc2ccccc2CC12CCN(Cc1cccnc1)C2 (configuration not stated),-7%[39.2 µM],.,
CCc1ccc(NCc2cc3cc(OC)c(OC)cc3n(CC(=O)Nc3cc(C)ccc3C)c2=O)cc1,10µM*,.,
COc1ccc(S(=O)(=O)c2cc3cc(OC)ccc3oc2=O)cc1,-20%,.,
CC[C@H]1OC(=O)C[C@@H](OC(C)=O)[C@H](C)[C@@H](O[C@@H]2O[C@H](C)[C@@H](O[C@H]3C[C@@](C)(O)[C@@H](OC(=O)CC(C)C)[C@H](C)O3)[C@H](N(C)C)[C@H]2O)[C@@H](CC=O)C[C@@H](C)C(=O)/C=C/C(C)=C/[C@@H]1CO[C@@H]1O[C@H](C)[C@@H](O)[C@@H](OC)[C@H]1OC,14%,.,
CC[C@H]1[C@@H](O)[C@@H]2[C@H](CC[C@]3(C)[C@@H]([C@H](C)CCC(=O)O)CC[C@@H]23)[C@@]2(C)CC[C@@H](O)C[C@@H]12,0%,.,
O=C1c2c(O)ccc(O)c2C(=O)c2c(NCCNCCO)ccc(NCCNCCO)c21,219%,.,
SMILES,nsP2pro inh,CHIKV nsP2 cell,others
O=C(O)[C@@H](O)[C@H](O)[C@H](O)[C@@H](O)C(=O)O,-2%,.,
CCCCCCCC(=O)O,-5%,.,
O=C(Nc1ccc(OC(F)(F)F)cc1)c1cc2ccccn2n1,-18%,.,
C[C@]12CCC3=C4CCC(=O)C=C4CC[C@H]3[C@@H]1CC[C@@]2(O)CC#N,-5%,.,
CCc1nc2c(cnn2-c2ccc(C)cc2)c(=O)n1Cc1ccccc1,-19%,.,
CCC(=O)O[C@H]1C(C)(C)[C@H]([C@@H](O)C(=O)OC)[C@]2(C)C(=O)[C@@]1(O)[C@H]1O[C@]13C1CC(=O)O[C@@H](c4ccoc4)[C@]1(C)CCC32 (some centres not stated),?,12%[17.6 µM],CHIKV NSP2 FL=?;Furin counterscr=0%[17.3 µM];nsP2 NS23 pep=-11%[17.2 µM];Papain cs=-5%[17.2 µM];nsP2pro conf qHTS=?;HCV NS3 4A cs=?
O=C1C2CC=CCC2C(=O)N1SC(Cl)(Cl)Cl (configuration not stated),1.8µM*,?,CHIKV NSP2 FL=2.9µM*;Furin counterscr=-3%;nsP2 NS23 pep=5.8µM*;Papain cs=-5%;nsP2pro conf qHTS=0.9µM*;HCV NS3 4A cs=?
COc1cc2c(c(OC)c1OC)-c1c(cc3c(c1OC)OCO3)C[C@@H](C)[C@@H](C)C2,-16%,.,
C[C@]12C=CC(=O)C=C1CC[C@@H]1[C@@H]2[C@@H](O)C[C@@]2(C)[C@H]1CC[C@]2(O)C(=O)COC(=O)c1cccc(S(=O)(=O)O)c1,-4%,.,
O=C(O)Cc1ccc(O)c(O)c1,?,-3%,CHIKV NSP2 FL=-23%;Furin counterscr=-5%;nsP2 NS23 pep=?;Papain cs=-7%;nsP2pro conf qHTS=9µM*;HCV NS3 4A cs=8.2µM*
Oc1cc(CNC(=S)/C=C/c2cc(O)c(O)c(Br)c2)cc(O)c1O,5.6µM*,0.22µM*,CHIKV NSP2 FL=15µM*;Furin counterscr=?;nsP2 NS23 pep=6.5µM*;Papain cs=?;nsP2pro conf qHTS=5µM*;HCV NS3 4A cs=3.7µM*
C[C@H](C(=O)NC1CCCC1)N(C(=O)Cn1nnc(-c2ccc3c(c2)OCO3)n1)C1CCCCC1,4%,.,
CNc1nc2c(s1)C(c1cccc(F)c1)CC(=O)N2 (configuration not stated),3.2µM*,44%,CHIKV NSP2 FL=?;Furin counterscr=8%;nsP2 NS23 pep=10µM*;Papain cs=55%;nsP2pro conf qHTS=5.7µM*;HCV NS3 4A cs=i
COc1ccc(-n2ncc3c2CCCC3NC(=O)c2ccc3ncccc3c2)cc1 (configuration not stated),?,21µM*,CHIKV NSP2 FL=?;Furin counterscr=-4%;nsP2 NS23 pep=-14%;Papain cs=-9%;nsP2pro conf qHTS=6%;HCV NS3 4A cs=?
COc1ccc(C(=O)Nc2ccc(S(=O)(=O)N(Cc3ccccc3)c3ccccc3)cc2)cc1,-7%,.,
CCOC(=O)c1c(NC(=O)COc2ccccc2)sc(C(C)=O)c1C,20%,.,
CC(C)(C)c1cc(C[C@H]2CNCC[C@H]2CC(=O)N2CCC(Cc3ccccc3)CC2)no1,2%,.,
Cc1cccc(N2CCN(c3ccc(NC(=O)c4ccccc4)cc3C(=O)O)CC2C)c1 (configuration not stated),?,9%,CHIKV NSP2 FL=6.5µM*;Furin counterscr=?;nsP2 NS23 pep=16µM*;Papain cs=21%;nsP2pro conf qHTS=8µM*;HCV NS3 4A cs=3.7µM*
O=C(Cc1cccc(Cl)c1)NC1CCN(Cc2ccc(-c3ccsc3)cc2)C1 (configuration not stated),2%,.,
